# According to PubChem BioAssay AID686979 (National Center for Advancing Translational Sciences (NCATS), 2013):
# In all, about 420,000 compounds went through this assay and about 50,000 (12%) were called active. Inconclusive results (about 26%) are left out. Only a selection was taken, and actives are over-represented in it overall. A number with no mark means an inactive call. Calls follow the shape of the dose curve; as a rule, active = well fitted inhibition curve with a large enough effect; inconclusive = small, poorly fitted or top-dose-only effect; inactive = flat fitted curve, though single readings scatter.
# Assay: qHTS for Inhibitors of human tyrosyl-DNA phosphodiesterase 1 (TDP1): qHTS in cells in presence of CPT; also: nearly all actives have a fitted effect of over 55% in size
# Details: chicken DT40 Tdp1-/-;hTDP1 cells + 20 nM CPT, ATP luminescence, 48 h; series mostly up to 46.2 µM; activity change, negative = growth inhibition: at the top concentration
# Excerpt: Human tyrosyl-DNA phosphodiesterase 1 (TDP1) is a novel repair gene, and we propose to use it as a new target for anticancer drug development. TDP1 is not an essential protein, but under treatment with topoisomerase I poison (camptothecin: CPT), TDP1 works as a critical factor for cell survival. To directly identify novel TDP1 inhibitors active in a cellular environment, we have knocked-out the Tdp1 gene in chicken DT40 cells (Tdp1-/-) and generated a complemented counterpart cells that contains a stable transfection of the human TDP1 gene (Tdp1-/-;hTDP1 cells). For the primary screen, Tdp1-/-;hTDP1 cells will be exposed to small molecules in the presence or absence of CPT, and their growth kinetics will be evaluated after 48 hours by measuring ATP activity. […] The hit compounds will then be evaluated in the presence or absence of CPT using Tdp1-/- cells. […] In tertiary assays, biochemical gel-based assays will be used to assess whether the hit compounds specifically target TDP1. To this end, we have screened this cell line against the MLSMR in two primary screens. In one screen we add CPT and in the other we screen in the absence of CPT; this AID represents the screen where CPT was present. NIH Chemical Genomics Center [NCGC] NIH Molecular Libraries Probe Centers Network [MLPCN] MLPCN Grant: MH095538 Assay Submitter (PI): Yves Pommier, NCI
# DT40-hTDP1 cells with 20 nM Camptothecin (add 20 microL of 1 mM CPT stock in 1 L of cell culture medium) were dispensed at 400 cells/5microL/well in tissue culture treated 1536-well white wall/solid bottom assay plates (Greiner Bio-One North America, NC, U.S.A.) using a Multidrop Combi 8 channel dispenser (Thermo Fisher, Waltham, MA, USA). 23 nL compounds and controls were transferred using the pin tool (Kalypsys, San Diego, CA, USA) to the assay plates. The assay plates were then incubated at 37 masculineC for a minimum 48 hr. Three microL of Cell Titer Glo solution was added to the plates and incubated at RT in dark for 30 min. Luminescence was read using ViewLux (Perkin Elmer) with 1 sec exposure slow speed, high gain and 2x binning.
# % is scaled to controls: 0 for no effect and ±100 for the full control effect; potency is read from the fitted curve at half-maximal effect.
Compound,"activity change, negative = growth inhibition",Potency
Cc1cc(C)c(S(=O)(=O)N(C)CC(=O)NCC2CCCO2)c(C)c1 (stereo unspecified),-8.5%,
CCC(=O)Nc1nnc(S(=O)(=O)N(CC(C)C)c2ccccc2)s1,1.07%,
COc1ccc(OC)c(C(=O)c2ccc(Cl)cc2)c1,2.77%,
C=CCN1C=C(C(=O)c2ccccc2)C(=O)CC1,11.1%,
CCOC(=O)c1sc(NC(=O)c2sc(C)nc2C)nc1C,-2.43%,
COc1ccc(CCC(=O)c2ccc(OC)cc2)cc1,3.92%,
O=C(c1ccc2c(c1)C(=O)N(c1ccc(Cl)cc1)C2=O)N1CCN(c2ccccn2)CC1,-5.02%,
CSc1ncc(Cl)c(C(=O)Nc2ccc(S(=O)(=O)N3CCCC(C)C3)cc2)n1 (stereo unspecified),,8.2 µM (active)
O=C1CCC(=O)N(c2ccccc2)N1,4.59%,
CC(=O)Nc1cnc(-c2ccc(O)cc2C)cn1,,9.2 µM (active)
CC1(C)Cc2ccccc2-c2nnc(-c3cccc(O)c3)n21,-0.381%,
CCOc1cccc(NC(=O)CC#N)c1,11%,
O=C(Cc1cccs1)N/N=C/c1ccc(OCc2ccccc2)cc1,2.58%,
Cc1cccc(C)c1NC(=O)CN(C)C(=O)CCC(=O)c1ccccc1,-17.9%,
O=C(Nc1c[nH]c(=O)[nH]c1=O)OCc1ccccc1,-14.3%,
COc1ccccc1CNC(=O)CSc1nc(=O)n(Cc2ccncc2)c2c1CCC2,-0.437%,
CC(=O)Oc1cccc(C(=O)Nc2ccccc2NC(=O)c2cccc(OC(C)=O)c2)c1,-13.8%,
C=CCOc1ccc(/C=C/C(=O)OCC(=O)NCC2CCCO2)cc1 (stereo unspecified),-16.3%,
COC(=O)c1ccc(NC(=O)c2cc3c(CO)cnc(C)c3oc2=Nc2cccc(C(N)=O)c2)cc1,1.92%,
CCOc1cc(C(=O)O)ccc1OCCOc1ccccc1,11.7%,
C/C(=N/NC(=O)CC(=O)N/N=C(\C)c1ccc([N+](=O)[O-])cc1)c1ccc([N+](=O)[O-])cc1,-0.378%,
Cc1ccccc1S(=O)(=O)NC(=O)C1(C)CCN1C(=O)C1(c2ccccc2)CCCC1 (stereo unspecified),,14.6 µM (active)
COc1cc(=O)n2c(c1C(=O)NCc1ccco1)CCN(Cc1ccccc1)CC2,13.5% [at 9.04 µM],

Compound,"activity change, negative = growth inhibition",Potency
CC(=NNC(N)=O)C1CC2CCC1CC2 (stereo unspecified),1.34%,
COCC(=O)Nc1cc(C(=O)N2CCCC(c3ccccc3)CC2)c2c(c1)nc(-c1ccncc1)n2C (stereo unspecified),6.88% [at 9.04 µM],
Cc1ccnc(SC2CC(=O)N(c3ccccc3)C2=O)n1 (stereo unspecified),-4.69%,
CCCc1nc(N2CCN(C)CC2)c2sc(=S)n(-c3ccccc3)c2n1,,18.4 µM (active)
Cc1ccc(O)c(-c2cc(C(=O)NCc3ccccc3)[nH]n2)c1,0.134%,
CCN(CC)C(=O)CSc1nc2ccsc2c(=O)n1Cc1ccccc1Cl,,18.4 µM (active)
O=C(N/N=C/c1ccc(OCc2ccccc2)cc1)c1ccc(O)cc1,-0.604%,
COc1ccc2c(c1)CCC/C2=N\OC(=O)c1ccccc1F,0.0235%,
CCCCNC(=O)CCn1nc(-c2ccc(Cl)cc2)ccc1=O,23.4%,
Cc1cc(C)n(-c2ccc3nncn3n2)n1,9.29%,
CS(=O)(=O)c1ccccc1C(=O)Nc1ccc2sccc2c1,-0.774%,
Cc1ccc(N2CC(C(=O)Nc3ccc(S(=O)(=O)N4CCCC4)cc3)CC2=O)cc1C (stereo unspecified),-24.4%,
Cc1cc(C)cc(C(=O)N2CCN=C2SCc2ccc([N+](=O)[O-])cc2)c1,-20.2%,
CCOc1ccc(CC(=O)NCCc2csc3nc(-c4ccccc4F)nn23)cc1,-27.1%,
NC(=O)C1CCN(C(=O)CC2C(=O)NCCN2Cc2cccc(Oc3ccccc3)c2)CC1 (stereo unspecified),3.56%,
COc1ccc(Nc2cc(C(=O)NCCCN(C)c3ccccc3)c3ccccc3n2)c(OC)c1,,13 µM (active)
CCNS(=O)(=O)c1ccc(NC(=O)CSc2nc(-c3ccco3)cc(C(F)(F)F)n2)cc1,,7.31 µM (active)
COc1ccc(CCNC(=O)c2ccccc2-c2ccccc2C(=O)O)cc1OC,31.5%,
CC(C)(C)NC(=O)NC(=O)COC(=O)CCC1CCCCC1,-24.2%,
Cc1ccc(S(=O)(=O)NC[C@H]2O[C@@H](n3cnc4c(N)ncnc43)[C@H](O)[C@@H]2O)s1,0.238%,
Nc1nnc(SCC(=O)Nc2ccc3nc(SCC(=O)Nc4ccccc4)sc3c2)s1,,13 µM (active)
O=C(Nc1cccc(C(=O)NC2CC2)c1)c1ccc(F)c(S(=O)(=O)N2CCOCC2)c1,-23.2%,
COc1ccc(S(=O)(=O)N2CCN(C(C)C(=O)Nc3ccc(C(C)C)cc3)CC2)cc1 (stereo unspecified),,29.1 µM (active)
